# Assay results published in PMC8384837, “Expanding the binding specificity for RNA recognition by a PUF domain”.
# Tests used:
# Assay in all cases: yeast three-hybrid, YBZ-1, SC-Leu-His + 0.5 mM 3-AT, 4 days
# Details in all cases: tags: N-Gal4 AD-HA kept; label: inside an RPR1-promoter hybrid RNA with tandem MS2 sites; ssRNA
# PUM1 PUF domain R1-KAR = PUM1 PUF domain R1-KAR (Homo sapiens, UniProt Q14671 828-1176, S863K;R864A;Q867R)
# Method in brief: (§1)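 Repeat regions from input (SC-Leu) and selection (SC-Leu-His + 0.5 mM 3-AT) plates were PCR-amplified and Illumina-sequenced after four days of growth. The cells were strain YBZ-1 with a LexA–MS2 coat fusion and a HIS3 reporter, co-expressing Pumilio-1 PUF domain libraries and matching RNA elements from a centromeric plasmid. The interaction score is the log change in variant frequency from input to selection, taken in log2 with a pseudocount of 1 for absent variants.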
# PUM1 PUF domain R4-ACC = PUM1 PUF domain R4-ACC (Homo sapiens, UniProt Q14671 828-1176, N971A;H972C;Q975C)
# Method in brief: as §1
# PUM1 PUF domain R6-TFT = target: T1, PUM1 PUF domain R6-TFT (Homo sapiens, UniProt Q14671 828-1176, N1043T;Y1044F;Q1047T)
# T1 sequence: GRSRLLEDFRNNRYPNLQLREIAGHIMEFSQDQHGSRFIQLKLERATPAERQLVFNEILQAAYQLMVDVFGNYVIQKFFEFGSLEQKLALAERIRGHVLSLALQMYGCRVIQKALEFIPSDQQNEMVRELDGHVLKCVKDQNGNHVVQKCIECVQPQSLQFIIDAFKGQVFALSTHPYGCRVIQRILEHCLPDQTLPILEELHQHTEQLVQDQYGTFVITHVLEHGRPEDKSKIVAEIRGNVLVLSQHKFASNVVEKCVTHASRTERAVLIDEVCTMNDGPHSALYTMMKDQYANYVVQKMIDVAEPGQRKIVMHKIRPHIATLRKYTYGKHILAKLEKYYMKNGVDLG
# Method in brief: as §1
# PUM1 PUF domain R4-PYT = PUM1 PUF domain R4-PYT (Homo sapiens, UniProt Q14671 828-1176, N971P;H972Y;Q975T)
# Method in brief: as §1
# PUM1 PUF domain R5-FFV = PUM1 PUF domain R5-FFV (Homo sapiens, UniProt Q14671 828-1176, C1007F;R1008F;Q1011V)
# Method in brief: as §1
# PUM1 PUF domain R5-NRR = PUM1 PUF domain R5-NRR (Homo sapiens, UniProt Q14671 828-1176, C1007N;Q1011R)
# Method in brief: as §1
# PUM1 PUF domain R4-TNG = PUM1 PUF domain R4-TNG (Homo sapiens, UniProt Q14671 828-1176, N971T;H972N;Q975G)
# Method in brief: as §1
# PUM1 PUF domain R4-HRV = PUM1 PUF domain R4-HRV (Homo sapiens, UniProt Q14671 828-1176, N971H;H972R;Q975V)
# Method in brief: as §1
# PUM1 PUF domain R8-CYP = PUM1 PUF domain R8-CYP (Homo sapiens, UniProt Q14671 828-1176, N1122C;Q1126P)
# Method in brief: as §1
# PUM1 PUF domain R2-VFV = PUM1 PUF domain R2-VFV (Homo sapiens, UniProt Q14671 828-1176, N899V;Y900F;Q903V)
# Method in brief: as §1
sequence,measurement,setting,value
GGCUAGAACUAGUGGAUCCCCCGGCGCCCGGCGGCUCGAGCCCGGGUAAGUGUAAAUAGUCUGCAUGCCGCCGGGCGCCAUGCCUGCAGGUCGACUCUAGAAAACAUG,binding signal,PUM1 PUF domain R1-KAR,2.23 log2 enrichment (interaction score)
same,binding signal,PUM1 PUF domain R4-ACC,2.56 log2 enrichment (interaction score)
same,binding signal,PUM1 PUF domain R6-TFT,3.71 log2 enrichment (interaction score)
same,binding signal,PUM1 PUF domain R4-PYT,4.57 log2 enrichment (interaction score)
same,binding signal,PUM1 PUF domain R5-FFV,2.23 log2 enrichment (interaction score)
GGCUAGAACUAGUGGAUCCCCCGGCGCCCGGCGGCUCGAGCCCGGGUAAGUGUCAAUAGUCUGCAUGCCGCCGGGCGCCAUGCCUGCAGGUCGACUCUAGAAAACAUG,binding signal,PUM1 PUF domain R5-NRR,6.16 log2 enrichment (interaction score)
GGCUAGAACUAGUGGAUCCCCCGGCGCCCGGCGGCUCGAGCCCGGGUAAGUGUAUAUAGUCUGCAUGCCGCCGGGCGCCAUGCCUGCAGGUCGACUCUAGAAAACAUG,binding signal,PUM1 PUF domain R4-TNG,2.66 log2 enrichment (interaction score)
same,binding signal,PUM1 PUF domain R4-HRV,2.89 log2 enrichment (interaction score)
same,binding signal,PUM1 PUF domain R4-PYT,7.53 log2 enrichment (interaction score)
GGCUAGAACUAGUGGAUCCCCCGGCGCCCGGCGGCUCGAGCCCGGGUAAGUGUAAAUUGUCUGCAUGCCGCCGGGCGCCAUGCCUGCAGGUCGACUCUAGAAAACAUG,binding signal,PUM1 PUF domain R1-KAR,6.7 log2 enrichment (interaction score)
GGCUAGAACUAGUGGAUCCCCCGGCGCCCGGCGGCUCGAGCCCGGGUAAGUGUACAUAGUCUGCAUGCCGCCGGGCGCCAUGCCUGCAGGUCGACUCUAGAAAACAUG,binding signal,PUM1 PUF domain R4-TNG,0.22 log2 enrichment (interaction score)
same,binding signal,PUM1 PUF domain R4-HRV,1.98 log2 enrichment (interaction score)
same,binding signal,PUM1 PUF domain R4-PYT,6.02 log2 enrichment (interaction score)
GGCUAGAACUAGUGGAUCCCCCGGCGCCCGGCGGCUCGAGCCCGGGUAAGCGUAAAUAGUCUGCAUGCCGCCGGGCGCCAUGCCUGCAGGUCGACUCUAGAAAACAUG,binding signal,PUM1 PUF domain R8-CYP,4.27 log2 enrichment (interaction score)
GGCUAGAACUAGUGGAUCCCCCGGCGCCCGGCGGCUCGAGCCCGGGUAAGUGUAAAAAGUCUGCAUGCCGCCGGGCGCCAUGCCUGCAGGUCGACUCUAGAAAACAUG,binding signal,PUM1 PUF domain R2-VFV,5.17 log2 enrichment (interaction score)
